Where a name gives a salt, the structure may show the parent alone.
Columns and labels:
[1] = test system: Staphylococcus aureus Sa2 (MRSA, cystic fibrosis isolate); assay: growth reduction vs untreated control (OD550); higher = stronger antibacterial activity; conditions: 0.1 mM; 24 h
Procedure: (§1)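 Single-dose screen of the MedChem Express Drug Repurposing Library (0.1 mM, 1% DMSO) against planktonic MRSA S. aureus Sa2 (CF isolate) in TSB in 96-well plates, 37 °C aerobic, 24 h. Assays were run in triplicate and repeated twice.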

[2] = test system: Staphylococcus aureus Sa2 (MRSA, cystic fibrosis isolate); assay: growth reduction vs untreated control (viable cell count); higher = stronger antibacterial activity; extreme values may be limits of the assay; conditions: 0.1 mM; 24 h
Procedure: as §1

| SMILES | growth reduction [1] | growth reduction [2] |
| --- | --- | --- |
| CCCCCCCCCCCCN1CCCCCC1=O [Laurocapram] | 100% | 100% |
| Cc1cc(O[C@@H](CCC(F)(F)F)c2ccc(C(=O)NCCC(=O)O)cc2)cc(C)c1-c1ccc(C(C)(C)C)cc1 [Adomeglivant] | 100% | 100% |
| CCCCCCCOc1ccc(CCC(N)(CO)CO)cc1C(F)(F)F [Amiselimod (hydrochloride)] | 100% | 100% |
| C[C@@H](NCCCc1cccc(C(F)(F)F)c1)c1cccc2ccccc12 [Cinacalcet] | 97.4% | 100% |
| O=C(NC(=Nc1cc(C(F)(F)F)[nH]n1)Nc1cc(F)cc(Cl)c1)c1cccc(Cl)c1 [Parimifasor] | 100% | 100% |
| COc1c(-c2ccc3cc(NS(C)(=O)=O)ccc3c2)cc(-n2ccc(=O)[nH]c2=O)cc1C(C)(C)C [Dasabuvir] | 91.1% | 93% |
| Cc1ccc(C(=O)c2cc(O)c(O)c([N+](=O)[O-])c2)cc1 [Tolcapone] | 100% | 100% |
| O=C(O)c1cc(F)c2nc(N3[C@@H]4CC[C@H]3C[C@@H](OCc3c(-c5ccccc5OC(F)(F)F)noc3C3CC3)C4)sc2c1 [Tropifexor] | 100% | 100% |
| CC(C)(C(=O)NCC(F)(F)C(F)(F)F)C(=O)N[C@@H]1C(=O)Nc2ccccc2-c2ccccc21 | 100% | 90% |
| NC(=O)C1=C(O)[C@@]2(O)C(=O)C3=C(O)c4c(O)cccc4C[C@H]3C[C@H]2CC1=O [Incyclinide] | 100% | 100% |
| Cc1cnc(NC(=O)Nc2cc(Br)c(C)cc2OC[C@@H]2CNCCO2)cn1 [Rabusertib] | 100% | 100% |
| Nc1ccc(S(=O)(=O)Nc2cnc3c(Cl)cccc3n2)cc1 [Chloroquinoxaline sulfonamide] | 91.6% | 99% |
| CC(=O)Oc1cccc2c1C(=O)c1c(OC(C)=O)cc(C(=O)O)cc1C2=O [Diacerein] | 93.4% | 100% |
| COc1ccc(NS(=O)(=O)c2c(F)c(F)c(F)c(F)c2F)cc1F [Batabulin] | 95.5% | 98% |
| c1ccc(-c2ccc(C(c3ccccc3)n3ccnc3)cc2)cc1 (stereo not drawn) [Bifonazole] | 100% | 100% |
| C=CC(=O)Nc1cc(Nc2nccc(-c3cn(C4CC4)c4ccccc34)n2)c(OC)cc1N(C)CCN(C)C [Almonertinib] | 100% | 100% |
| C#C[C@]1(OC(C)=O)CC[C@H]2[C@@H]3CCC4=C[C@@H](OC(C)=O)CC[C@@H]4[C@H]3CC[C@@]21C [Ethynodiol diacetate] | 92.7% | 94% |
| COc1ccc2c(c1OCc1ccccc1)C[C@@H](C(=O)O)N(C(=O)C(c1ccccc1)c1ccccc1)C2 [Olodanrigan] | 95.1% | 100% |
| COc1cc([C@H]2C(C#N)=C(N)Oc3c2ccc(N)c3N)cc(Br)c1OC [Crolibulin] | 98.1% | 100% |
| C=CC(=O)Nc1cc(Nc2nccc(-c3cn(C)c4ccccc34)n2)c(OC)cc1N(C)CCN(C)C [Osimertinib (dimesylate)] | 100% | 100% |
| Cc1ccc(-n2[nH]c(C)c(N=Nc3cccc(-c4cccc(C(=O)O)c4)c3O)c2=O)cc1C [Eltrombopag (Olamine)] | 95.9% | 100% |
| CN(C)C(=O)/C=C/CNCCOc1ccc(/C(=C(/CC(F)(F)F)c2ccccc2)c2ccc3[nH]nc(F)c3c2)cn1 | 100% | 100% |
| Cc1cc(Nc2ncc(Cl)c(Nc3ccccc3S(=O)(=O)C(C)C)n2)c(OC(C)C)cc1C1CCNCC1 [Ceritinib dihydrochloride] | 100% | 100% |
| CC(=C(CCOC(=O)C(C)C)SSC(CCOC(=O)C(C)C)=C(C)N(C=O)Cc1cnc(C)nc1N)N(C=O)Cc1cnc(C)nc1N (stereo in doubt) [Sulbutiamine] | 97% | 97% |
| Oc1ccc2c(c1)CC[C@H](c1ccccc1)[C@@H]2c1ccc(OCCN2CCCC2)cc1 [Lasofoxifene (Tartrate)] | 98.2% | 100% |

| SMILES | growth reduction [1] | growth reduction [2] |
| --- | --- | --- |
| Cc1ccc(Sc2ccccc2N2CCNCC2)c(C)c1 [Vortioxetine (hydrobromide)] | 100% | 100% |
| CC1(C)S[C@@H]2[C@H](NC(=O)[C@H](N)c3ccccc3)C(=O)N2[C@H]1C(=O)OCOC(=O)[C@@H]1N2C(=O)C[C@H]2S(=O)(=O)C1(C)C [Sultamicillin (tosylate)] | 100% | 100% |
| O=C1[C@H](CC[C@H](O)c2ccc(F)cc2)[C@@H](c2ccc(O)cc2)N1c1ccc(F)cc1 [Ezetimibe] | 91.7% | 91% |
| O=C(c1ccc(OCCN2CCCCC2)cc1)c1c(-c2ccc(O)cc2)sc2cc(O)ccc12 [Raloxifene (hydrochloride)] | 99.8% | 93% |
| CC(O)c1cc(C(=O)N[C@@H](C)Cn2ccc(-c3ccc(C#N)c(Cl)c3)n2)n[nH]1 (stereo partly drawn) [Darolutamide] | 100% | 100% |
| Nc1ncccc1-c1nc2ccc(-c3ccccc3)nc2n1-c1ccc(C2(N)CCC2)cc1 [Miransertib] | 97.6% | 95% |
| C[C@H](Nc1cc(-c2cnn(C)c2)cc(Nc2cnccn2)n1)c1ccc(F)cc1 [Ilginatinib (maleate)] | 100% | 95% |
| Cc1cn(-c2cc(NC(=O)c3ccc(C)c(Nc4nccc(-c5cccnc5)n4)c3)cc(C(F)(F)F)c2)cn1 [Nilotinib] | 100% | 92% |
| C[C@@H](O[C@H]1OCCN(Cc2n[nH]c(=O)[nH]2)[C@H]1c1ccc(F)cc1)c1cc(C(F)(F)F)cc(C(F)(F)F)c1 [Aprepitant] | 98.2% | 100% |
| Cc1cc(Nc2ncc(Cl)c(Nc3ccccc3S(=O)(=O)C(C)C)n2)c(OC(C)C)cc1C1CCNCC1 [Ceritinib] | 100% | 100% |
| C=C[C@@H]1C[C@]1(NC(=O)[C@@H]1C[C@@H]2CN1C(=O)[C@H](C(C)(C)C)NC(=O)O[C@@H]1C[C@H]1CCCCCc1nc3ccc(OC)cc3nc1O2)C(=O)NS(=O)(=O)C1CC1 [Grazoprevir hydrate] | 100% | 100% |
| CCN(C/C=C\c1ccc(C2CCCCC2)c(Cl)c1)C1CCCCC1 | 100% | 99% |
| CN1CCCN=C1/C=C/c1cccs1 [Pyrantel (pamoate)] | 91.6% | 96% |
| O=C(NC[C@H]1CN(c2ccc(N3CCOCC3=O)cc2)C(=O)O1)c1ccc(Cl)s1 [Rivaroxaban] | 100% | 100% |
| Cc1ccc(-c2c(C(=O)CCl)n(CCCO)c3ncnc(N)c23)cc1 | 99.8% | 100% |
| CN[C@H]1CC[C@@H](c2ccc(Cl)c(Cl)c2)c2ccccc21 [Sertraline (hydrochloride)] | 100% | 100% |
| COC(=O)N[C@H](C(=O)N1CCC[C@H]1c1nc(-c2ccc3c(c2)O[C@@H](c2ccccc2)n2c-3cc3cc(-c4c[nH]c([C@@H]5CCCN5C(=O)[C@@H](NC(=O)OC)C(C)C)n4)ccc32)c[nH]1)C(C)C [Elbasvir] | 97.8% | 100% |
| OC(c1cc(C(F)(F)F)nc2c(C(F)(F)F)cccc12)C1CCCCN1 (stereo not drawn) [Mefloquine (hydrochloride)] | 100% | 100% |
| CNC(=O)c1cc(Oc2ccc(NC(=O)Nc3ccc(Cl)c(C(F)(F)F)c3)cc2)ccn1 [Sorafenib] | 93.5% | 100% |
| O=C(O)c1ccccc1Nc1cccc(C(F)(F)F)c1 [Flufenamic acid] | 93.6% | 98% |
| C=CC(=O)Nc1cccc(Oc2nc(Nc3ccc(N4CCN(C)CC4)c(F)c3)nc3[nH]ccc23)c1 [Avitinib (maleate)] | 100% | 99% |
| C=C1CC[C@H](O)C/C1=C/C=C1\CCC[C@]2(C)[C@@H]([C@H](C)/C=C/[C@H](C)C(C)C)CC[C@@H]12 [Vitamin D2] | 100% | 100% |
| COC(=O)[C@]12CCC(C)(C)C[C@H]1[C@H]1C(=O)C=C3[C@@]4(C)C=C(C#N)C(=O)C(C)(C)[C@@H]4CC[C@@]3(C)[C@]1(C)CC2 [Bardoxolone methyl] | 100% | 100% |
| CC[C@@]1(O)C[C@H](O[C@H]2C[C@H](N(C)C)[C@H](O[C@H]3C[C@H](O)[C@H](O[C@H]4CCC(=O)[C@H](C)O4)[C@H](C)O3)[C@H](C)O2)c2c(cc3c(c2O)C(=O)c2c(O)cccc2C3=O)[C@H]1C(=O)OC [Aclacinomycin A hydrochloride] | 100% | 100% |

— the supplement of paper PMC12024424
